About 79,000 compounds went through this panel and 15% of them were active in at least one assay; those are over-represented in the sample as a whole. Unmarked numbers belong to inactive results. Active and inactive are the calls of the source. No stated cut-off is given here; in the data, active means growth inhibition above about 70%; inactive means the rest.
Assays:
[1] = NCI Yeast Anticancer Drug Screen. Data for the rad50 strain (AID 155);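 further: 0% = growth of vehicle-only cultures of the same strain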; conditions: S. cerevisiae rad50 strain growth inhibition; at 50.0 µM; active compounds read high
Procedure, shortened: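 Inhibition values express reduced yeast growth in compound-treated cultures relative to vehicle-treated controls.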

[2] = NCI Yeast Anticancer Drug Screen. Data for the mec2-1 strain (AID 157); conditions: S. cerevisiae mec2-1 strain, at 50.0 µM, active compounds read high
Procedure, shortened: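 Readout is yeast growth inhibition, normalised to vehicle-treated controls, in the mec2-1 strain exposed to compound.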

[3] = NCI Yeast Anticancer Drug Screen. Data for the sgs1 mgt1 strain (AID 161);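 further: 0% = growth of cultures given vehicle only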; conditions: S. cerevisiae sgs1 mgt1 strain, at 50.0 µM, active compounds read high
Procedure, shortened: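 Growth of a repair-deficient yeast mutant was monitored after compound treatment and expressed as inhibition relative to vehicle-treated cultures.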

[4] = NCI Yeast Anticancer Drug Screen. Data for the cln2 rad14 strain (AID 165);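 further: 0% = growth equal to vehicle treated cultures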; conditions: S. cerevisiae cln2 rad14 strain, at 50.0 µM, active compounds read high
Procedure, shortened: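 Relative to vehicle controls, growth inhibition of compound-treated cln2 rad14 yeast was recorded.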

[5] = NCI Yeast Anticancer Drug Screen. Data for the bub3 strain (AID 167); conditions: S. cerevisiae bub3 mutant strain, at 50.0 µM, active compounds read high
Procedure, shortened: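 Steps: expose the mutant yeast strain to compound; grow alongside vehicle-treated cultures; measure growth; express inhibition against the vehicle cultures.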

[6] = NCI Yeast Anticancer Drug Screen. Data for the mlh1 rad18 strain (AID 175); conditions: S. cerevisiae mlh1 rad18 strain growth inhibition; at 50.0 µM; active compounds read high
Procedure, shortened: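 Test agents were incubated with a yeast strain of defined genotype (DNA damage repair defect). Inhibition of growth was derived by comparison with vehicle-exposed cultures.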

Structure (SMILES) | growth inhibition [1] | growth inhibition [2] | growth inhibition [3] | growth inhibition [4] | growth inhibition [5] | growth inhibition [6]
CCC1C(=O)OCc2c1cc1n(c2=O)CCC12OCCO2 (stereo unspecified) | 0.1% | -15.1% | -36.8% | -17.6% | -23.8% | -15.6%
O=C1c2c(c3c4ccccc4[nH]c3c3[nH]c4ccccc4c23)C(=O)N1Cc1ccccc1 | -9.4% | -5.95% | 4.95% | -6.6% | -5.45% | 10.2%
Clc1nc(Cl)c2ncn(C3CCCO3)c2n1 (stereo unspecified) | -23.1% | -10% | 14.7% | -40% | 44% | 4.95%
C=C(C)C(=O)OC1CC2(C)OC2CC(OC(C)=O)/C(C)=C/C2OC(=O)C(=C)C21 (stereo unspecified) | 20.8% | 49.7% | 31.7% | 39.5% | 46.6% | -7.5%
CC(=O)NNc1nc(C)c(C(/C=C/c2ccc([N+](=O)[O-])cc2)=N/N)s1 | 22.4% | 9.2% | 3.85% | 17.4% | -0.4% | -12.4%
Cc1nc(C(Cl)(Cl)Cl)nc(C(Cl)(Cl)Cl)n1 | 19.9% | 47% | 27.2% | 9% | 18.4% | 20.4%
CCC1(C(=O)O)NC(=O)NC1=O (stereo unspecified) | -2.55% | -11.6% | -12.3% | -8.95% | 4.5% | -4.25%
Brc1ccc(-c2oc3c4ccccc4c4ccccc4c3c2-c2ccc(Br)cc2)cc1 | 32.5% | 5.35% | 17.8% | -0.95% | 2.9% | 15.2%
Cc1ccc(C(=N)c2ccccc2Cc2cccc3ccccc23)c2ccccc12 | 12.4% | -22.1% | -30.2% | -36.9% | -34.4% | -15.6%
COc1ccc(COCC[C@H](C)OC2OC(CO)C(O)C(O)C2O)cc1 (stereo partly specified) | 13.9% | -8.75% | -12.9% | -6.2% | 5.25% | -71%
CCc1c[nH]c(C=O)c1CC | 6.35% | -14.1% | -12.5% | 11.4% | -10.8% | 18.6%
Cc1cc(=O)[nH]c(NN2C(Cl)C(=O)C2c2cccc([N+](=O)[O-])c2)n1 (stereo unspecified) | 18.1% | -32.5% | -0.3% | -7.1% | -7.45% | -33.6%
COc1cc(/C=C/C=C2\CCC/C(=C\C=C\c3ccc(O)c(OC)c3)C2=O)ccc1O | 14.4% | -0.05% | 11.2% | 19.3% | 10.8% | 14.2%
Nc1ccc(Cl)c(N)c1 | 9.1% | 26.4% | 18.2% | 20.1% | 14.9% | 21.9%
CCN(CC)CCN(Cc1ccccc1)C(=S)NC(=O)c1ccccc1 | -4.35% | 2.15% | -5.25% | -5.8% | 7.35% | -19.5%
C=CCOc1ccc(Cl)cc1Br | -1.8% | -4.6% | -2.65% | -46.6% | -3.35% | -7.8%
Cc1nc(C(N)=O)c(=O)[nH]c1C | 2.25% | 2.3% | 8% | -22.9% | 2.65% | 13.7%
O=C(Nc1ccccc1C(=O)N/N=C/c1ccccc1Cl)c1ccccc1Cl | -36.5% | -14.1% | 5.1% | -25.9% | 0.25% | 4.1%
Nc1nc(SSc2nc(N)nc3c2ncn3C2OC(CO)C(O)C2O)c2ncn(C3OC(CO)C(O)C3O)c2n1 (stereo unspecified) | 1.4% | -5.8% | 3.9% | -34% | 9.45% | -1.3%
CN1NC(c2ccccc2)=NN=C1c1ccccc1 | -8.5% | 21.9% | 11.3% | 0.75% | 15.8% | 3.65%
COC1(OC)C[C@H](C)[C@@]23O[C@]24c2cc(O)c5c(c2N[C@H]3C#C/C=C\C#C[C@]14O)C(=O)c1ccccc1C5=O | 87.7% (active) | 87.2% (active) | 88.8% (active) | 88% (active) | 89.3% (active) | 90.8% (active)

Structure (SMILES) | growth inhibition [1] | growth inhibition [2] | growth inhibition [3] | growth inhibition [4] | growth inhibition [5] | growth inhibition [6]
Cc1ccccc1NC=O | -26% | -19.2% | -44.5% | 5.9% | -36.5% | -13%
CN1C(=O)N(c2nc3ccccc3[nH]2)C(C)(C)C1=O | 5.25% | 1.9% | -23.8% | -6.4% | 6.35% | 18.6%
C=Nc1ccc([N+](=O)[O-])cc1 | 6.9% | 10.2% | -1.3% | 14.6% | -4.75% | 26.3%
C/C=C(\C)C(=O)OC1CC(OC(=O)/C(C)=C/C)C2(C)C3C(=O)C=C(C)C2C3C1(C)C (stereo unspecified) | 18.8% | 5.85% | 34.6% | 25.6% | 3.05% | 6.8%
O=C(COc1ccc(Cl)cc1)Nc1ccc(I)cc1 | 0.05% | -4.85% | 0.6% | -5.15% | -1.45% | 6.45%
CC1=CC(O/C=C2\C(=O)OC3C=CCC23)OC1=O (stereo unspecified) | -1.6% | -32% | 17.4% | 4.05% | -11.6% | 0.55%
Cn1c(=O)c2[nH]c(SCC(=O)O)nc2n(C)c1=O | 7.45% | 0.95% | 3.35% | -21.4% | 7.6% | -3.65%
CC(O)C(=O)OCCOCCOC(=O)C(C)O (stereo unspecified) | 21.4% | 4.1% | 10.8% | -11.8% | 11.8% | 7.4%
COc1ccc(C2=C(c3ccccc3)C(C)(C)Oc3ccc4ccccc4c32)cc1 | -44.8% | -0.05% | -5.9% | 14.2% | -2.8% | -7.3%
O=COCCOC=O | 19.9% | 5.55% | -23.6% | 20.6% | 10.2% | 14.2%
CC(C)CCCC(C)C1CCC2(C)C3=C(CCC12C)C1(C)CCC(O)C(C)(C)C1CC3=O (stereo unspecified) | -0.35% | -0.5% | -18.6% | 1.85% | 2.1% | -5.45%
Nc1ccc([N+](=O)[O-])c2ccccc12 | 17.1% | -8.75% | 12.7% | 10.8% | 24.6% | 12.7%
CCCC(=O)n1[nH]c(=O)n(-c2ccc(Cl)cc2)c1=O | 5.15% | -12.3% | 19.8% | 3.25% | -2.1% | -10.3%
CCC1C(C)C=CN1c1nc(N)nc(NS(=O)(=O)c2cc(C)c(Cl)cc2S)n1 (stereo unspecified) | -18.2% | 2.5% | 17.7% | -1.9% | 4.3% | 12.2%
O=S(=O)([O-])c1ccc2c(c1)-c1nc-2nc2[n-]c(nc3nc(nc4[n-]c(n1)c1ccc(S(=O)(=O)[O-])cc41)-c1cc(S(=O)(=O)[O-])ccc1-3)c1ccc(S(=O)(=O)[O-])cc21.[Cu+2].[Na+] | -13.7% | -40.1% | -23.8% | -16.2% | -34% | -94.2%
CC(C)[C@@H]1NC(=O)[C@@H]2N=C(O[C@H]2C)[C@H](C(C)C)NC(=O)C2N=C1O[C@H]2C | 11% | 4.75% | 2.15% | 9.45% | 10.3% | -34.1%
CC(O)C12OC1CC1C3CC4OC45CC(O)CCC5(C)C3CCC12C (stereo unspecified) | 36.5% | 20.6% | 38.7% | 31.1% | 36.9% | 9.1%
O=C(Nc1ccc(Cl)cc1)NS(=O)(=O)c1coc2ccccc2c1=O | 9.65% | 7.3% | -5.75% | 18.6% | 11.6% | 23.1%
O=C1Oc2cc3c(c4cccc1c24)OCN(c1ccc(Cl)cc1)C3 | 38.6% | 29.9% | 53.1% | 33% | 33% | 37.5%
Fc1cccc2c1Cc1ccccc1-2 | 5.75% | -8.65% | -21.3% | -58.7% | -1.85% | 17.3%

— PubChem BioAssay (NCI)
